Laboratory results as given in PubChem BioAssay (NCATS).
Records with an inconclusive call do not appear. Where a call stands in place of a potency, no number is given. Activity calls are given as the source filed them. Calls follow the shape of the dose curve; as a rule, active = well fitted inhibition curve with a large enough effect; inconclusive = small, poorly fitted or top-dose-only effect; inactive = flat fitted curve, though single readings scatter.

These molecules were tested against Calcium and integrin-binding protein 1 (Homo sapiens) (UniProt Q99828) (assay: Primary qHTS for Identification of Calcium Integrin Binding Protein 1 (CIB1) Competitor (AID 1508620;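 also: GST tagged CIB1 binding a fluorescein labelled alphaIIb integrin peptide tracer; top concentration of the series differs between compounds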)). Details: CIB1-GST / FITC-alphaIIb peptide fluorescence polarization; series mostly up to 57.7 µM.
Source text: Assay Provider: Ulhas P. Naik, PhD Sidney Kimmel Medical College Thomas Jefferson University, Philadelphia, PA Primary function of platelets is to maintain hemostasis. At the site of vascular injury, platelets adhere to adhesive proteins such as collagen and von Willebrand factor. Adherent platelets are activated and generate soluble platelet agonists such as thrombin, ADP and thromboxane A2. Following exposure of circulating platelets to these agonists, results in platelet shape change, granule secretion and activation of platelet integrin alphaIIb-beta3. Ligand binding to activated integrin alphaIIb-beta3 triggers outside-in signaling, leading to platelet aggregation, stabilization of platelet plug, and clot retraction. Upon atherosclerotic plaque rupture also causes platelet plug formation, which underlies a number of cardiovascular diseases such as myocardial infraction and stroke. A number of anti-platelet drugs such as aspirin, clopidogrel, prasugrel, vorapaxar, and eptifibatide are currently available to prevent the thrombotic complications. However, these anti-platelet agents have several limitations including inherent variability in individual responses, developing resistance, and serious bleeding side effects. For these reasons they are not suitable for long-term protection. Based on the experiences with current anti-platelet drugs, it appears that the most useful therapeutic approach is to intersect the secondary responses such as integrin outside-in signaling or recruitment of platelets by TxA2 and secreted ADP. Compounds, which can largely preserve the primary hemostatic function of platelets but inhibit secondary response will be most desired therapeutic agents for treatment of cardiovascular disease. CIB1 is a calcium integrin binding protein, which specifically interact with the alphaIIb subunit of integrin alphaIIb-beta3. Binding of CIB1 to alphaIIb regulates the outside-in signaling in platelets, which is needed for thrombus stabilization and thrombus growth. […] Therefore, we propose that discovery of a small molecule that can prevent the association of CIB1 and alphaIIb-beta3 will be a potential anti-platelet agent that can block the thrombus formation without undue effect on hemostasis. Reference: [1] Naik MU, Nigam A, Manrai P, et al. CIB1 deficiency results in impaired thrombosis: the potential role of CIB1 in outside-in signaling through integrin alpha IIb beta 3. J Thromb Haemost.
PROTOCOL TABLES SEQUENCE No. (1, 2, 3, etc.); […] (e.g., Cells, Incubation, Reagent, etc.); VALUE and DESCRIPTION. 1; Reagent; 3 uL; Protein or buffer (4/3x) 2; Compound; 46 nL; Control inhibitor / compound library 3; Time; 15 min; Room temperature incubation 4; Reagent; 1 uL; Fluorescent labeled peptide (4x) 5; Time; 1000 rpm; Centrifuge 6; Time; 15 min; Room temperature incubation 7; Detection; Ex 480/ Em 540; ViewLux Fluorescence Read NOTES (numbers refer to sequence above) 1; Protein Mixture: C1B1-GST (final concentrations of 1 uM). […] 3; Room temperature incubation. 4; Fluorescent Labeled Peptide: FITC-aIIb (final concentration of 100 nM). Sequence of alphaIIb peptide: Acetyl-[…]-FITC (purity is 95.83%). 5; Centrifuge 1000 rpm (164 g) for 15 seconds. 6; Room temperature incubation. 7; ViewLux Fluorescent Polization Read: excitation = 480(20) / emission = 540(25) S and P; FITC Dichroic mirror.

Sequence of Calcium and integrin-binding protein 1 (Homo sapiens) (Q99828 whole entry, looked up): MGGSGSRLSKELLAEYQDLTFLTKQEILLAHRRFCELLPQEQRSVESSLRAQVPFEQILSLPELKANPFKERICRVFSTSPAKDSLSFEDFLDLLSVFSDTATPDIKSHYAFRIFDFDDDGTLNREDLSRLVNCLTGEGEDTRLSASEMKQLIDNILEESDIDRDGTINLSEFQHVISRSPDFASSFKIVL

SMILES | Potency
C#C[C@]1(O)CC[C@@H]2[C@@H]3CCc4cc(O)ccc4[C@H]3CC[C@@]21C | inactive
N[C@H]1CN(c2c(F)cc3c(=O)c(C(=O)O)cn(C4C[C@@H]4F)c3c2Cl)CC12CC2 (stereo not given in full) | inactive
COc1cc(OC)c(C=CS(=O)(=O)Cc2ccc(OC)c(NCC(=O)O)c2)c(OC)c1 | inactive
O=C(NNC(=O)c1ccc(CNS(=O)(=O)c2ccc(F)c(Cl)c2)cc1)c1ccccc1 | inactive
Nc1nc(=O)n([C@H]2C[C@H](O)[C@@H](CO)O2)cc1F | inactive
Cc1ccc([N+](=O)[O-])cc1S(=O)(=O)N(C)N=Cc1cnc2ccc(Br)cn12 | inactive
CC(C)C[C@H](NC(=O)[C@@H](NC(=O)c1cccc(-c2ccccc2)n1)[C@@H](C)O)B(O)O | inactive
NC(=O)Nc1cc(-c2ccc(CN3CCOCC3)cc2)sc1C(N)=O | inactive
Cc1nc(NC(=O)N2CCC[C@@H]2C(N)=O)sc1-c1ccnc(C(C)(C)C(F)(F)F)c1 | inactive
Cn1cnc(=N)c2[nH]cnc21 | inactive
O=C(CN1C(=O)C2(CCCC2)NC[C@H]1c1cc(F)cc(F)c1)Nc1ccc2c(c1)C[C@@]1(C2)C(=O)Nc2ncccc21 | inactive
C=C1C(=O)O[C@H]2[C@@H]1CCC(C)=CCC[C@@]1(C)O[C@@H]21 | inactive
C[C@H](CCC(=O)O)[C@H]1CC[C@H]2[C@@H]3[C@H](O)C[C@@H]4C[C@H](O)CC[C@]4(C)[C@@H]3CC[C@]12C | inactive
C=CCNC1=C2C[C@@H](C)C[C@H](OC)[C@@H](O)[C@@H](C)C=C(C)[C@H](OC(N)=O)[C@@H](OC)C=CC=C(C)C(=O)NC(=CC1=O)C2=O | inactive
O=C1NCCc2[nH]c(-c3ccncc3)cc21 | inactive
Cc1cc(O)c2c(c1)C(=O)c1cccc(O)c1C2=O | inactive
CCN(CC)CCCCNc1ncc2c(n1)N(C)C(=O)N(c1c(Cl)c(OC)cc(OC)c1Cl)C2 | inactive
Cc1cncc2cccc(S(=O)(=O)N3CCCN(C(=O)CN)C[C@@H]3C)c12 | inactive
CO[C@@H]1[C@@H](O)[C@H](O)[C@@H](n2c3c(Cl)cccc3c3c4c(c5c6cccc(Cl)c6[nH]c5c32)C(=O)NC4=O)O[C@@H]1CO | inactive
C=C1CCC2[C@](C)(CO)C(O)CC[C@]2(C)C1CC=C1C(=O)OCC1O (stereo not given in full) | inactive

SMILES | Potency
COc1ccc(C=Cc2cc(OC)c(OC)c(OC)c2)cc1NC(=O)[C@H](N)CO | inactive
CC(C)N(CC[C@H](c1ccccc1)c1cc(CO)ccc1O)C(C)C | inactive
O=c1c(O)c(-c2ccc(O)c(O)c2)oc2cc(O)ccc12 | inactive
N#Cc1c(NC(=O)c2cccc3ccccc23)sc2c1CCCC2 | inactive
O=C1NC(=O)[C@@H](c2cn3c4c(cccc24)CCC3)[C@H]1c1c[nH]c2ccccc12 | inactive
C=CC(=O)N1CCc2ccc(-n3c(=O)ccc4cnc5ccc(-c6cnn(C)c6)cc5c43)cc21 | inactive
O=C(NCc1ccccc1)[C@H](Cc1ccccc1)NC(=O)[C@@H]1O[C@@H]1C(=O)NCCc1ccc(O)cc1 | inactive
O=C(O)CCCCCC(=O)NN=C1CCCC1 | inactive
Cc1[nH]c(C=C2C(=O)Nc3ccccc32)c(C)c1CCC(=O)O | inactive
Cc1cn([C@@H]2O[C@H](CO)[C@@H](O)[C@H]2F)c(=O)[nH]c1=O | inactive
CC(=O)N[C@H]1[C@@H]([C@H](O)[C@H](O)CO)OC(C(=O)O)=C[C@@H]1N=C(N)N | inactive
CN1CCc2c(c3ccccc3n2Cc2ccc(C(=O)NO)cc2)C1 | inactive
CC(=O)NCC(=O)N1[C@H]2CC[C@H]1c1cc(Nc3ncc(C(F)(F)F)c(NC4CCC4)n3)ccc12 | inactive
CCCCCCCCCCCCc1ccc(S(=O)(=O)Nc2nncs2)cc1 | inactive
C[N+]1(C)[C@@H]2C[C@@H](OC(=O)C(O)(c3cccs3)c3cccs3)C[C@H]1[C@@H]1O[C@@H]12 | inactive
CN(CC(=O)N(Cc1ccc(C2CCCCC2)cc1)c1ccc(C(=O)O)c(O)c1)S(=O)(=O)c1c(F)c(F)c(F)c(F)c1F | inactive
COc1cc(C)c(Sc2cnc(NC(=O)c3ccc(CNC(C)C(C)(C)C)cc3)s2)cc1C(=O)N1CCN(C(C)=O)CC1 (stereo not given) | inactive
COc1cc(C(C)C)c(Oc2cnc(NC(CO)CO)nc2N)cc1I | inactive
CON=C(C(=O)N[C@@H]1C(=O)N2C(C(=O)O)=C(Cn3ccc(=N)n3CCO)CS[C@H]12)c1csc(N)n1 | inactive
O=C(C[C@@H]1CC=CCCC(=O)O[C@H](c2ccccc2)CNC1=O)NCc1ccc(Cl)cc1 | inactive
